We go through 9 compounds from PubChem BioAssay.

The term viability denotes a per cent measure of how many cells are alive, often set against a control. What is called EC50 is the midpoint of the concentration-response curve. The term inhibition denotes the percentage by which the read-out fell short of the control.

For assay [1], the target named is ATP-dependent translocase ABCB1 (Homo sapiens) (UniProt P08183). Kind of assay: MDR1 (ABCB1) efflux transporter inhibition, cell-based (AID 377; in the data active = fluorescence slope change above about 50%). The following applies: MDR1-expressing cells, fluorescent substrate accumulation slope; stronger effect = higher value; concentration not given here.
Chain of ATP-dependent translocase ABCB1 (Homo sapiens) (P08183 whole entry, looked up): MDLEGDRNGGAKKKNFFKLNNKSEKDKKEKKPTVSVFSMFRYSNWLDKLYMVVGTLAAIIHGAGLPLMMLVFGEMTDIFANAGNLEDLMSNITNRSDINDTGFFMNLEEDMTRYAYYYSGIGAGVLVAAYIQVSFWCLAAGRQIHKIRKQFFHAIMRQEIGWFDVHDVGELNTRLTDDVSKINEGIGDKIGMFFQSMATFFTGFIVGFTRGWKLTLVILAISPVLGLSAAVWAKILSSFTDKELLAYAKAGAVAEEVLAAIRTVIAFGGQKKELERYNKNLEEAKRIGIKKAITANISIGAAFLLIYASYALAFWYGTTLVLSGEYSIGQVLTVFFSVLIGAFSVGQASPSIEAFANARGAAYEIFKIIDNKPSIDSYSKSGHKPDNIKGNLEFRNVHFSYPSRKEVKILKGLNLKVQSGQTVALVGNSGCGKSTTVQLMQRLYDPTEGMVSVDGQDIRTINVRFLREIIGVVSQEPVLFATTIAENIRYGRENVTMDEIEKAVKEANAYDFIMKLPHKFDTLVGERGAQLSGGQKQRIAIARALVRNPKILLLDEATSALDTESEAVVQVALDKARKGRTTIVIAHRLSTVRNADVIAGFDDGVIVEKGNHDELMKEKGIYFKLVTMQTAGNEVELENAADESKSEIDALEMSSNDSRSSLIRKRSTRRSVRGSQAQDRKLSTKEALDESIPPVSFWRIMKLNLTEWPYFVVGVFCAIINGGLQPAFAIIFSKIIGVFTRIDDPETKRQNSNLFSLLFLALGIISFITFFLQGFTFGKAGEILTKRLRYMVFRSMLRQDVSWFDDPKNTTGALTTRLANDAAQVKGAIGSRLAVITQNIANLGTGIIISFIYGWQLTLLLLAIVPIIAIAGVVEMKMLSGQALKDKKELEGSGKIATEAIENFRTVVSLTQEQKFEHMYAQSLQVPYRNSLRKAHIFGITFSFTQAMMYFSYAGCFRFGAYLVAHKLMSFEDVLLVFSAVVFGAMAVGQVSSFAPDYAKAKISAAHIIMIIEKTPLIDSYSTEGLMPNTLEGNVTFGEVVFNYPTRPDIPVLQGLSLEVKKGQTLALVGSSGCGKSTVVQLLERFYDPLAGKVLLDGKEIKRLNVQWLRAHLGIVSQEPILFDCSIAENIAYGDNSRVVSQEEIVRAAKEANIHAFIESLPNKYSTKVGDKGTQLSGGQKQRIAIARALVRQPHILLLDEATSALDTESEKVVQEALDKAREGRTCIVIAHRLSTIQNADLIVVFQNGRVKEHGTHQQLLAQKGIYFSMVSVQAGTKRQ
The nature of assay [2]: hESC survival regulators, cell-based (AID 493140; call rule not given here;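 note: cells exposed to compounds for four days before counting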). As to conditions: human embryonic stem cell survival screen; stronger effect = higher value.
A short description of assay [3]: liver-stage malaria parasite growth inhibition, primary screen, cell-based, HepG2, luciferase luminescence, HepG2 viability (AID 624349; in the data active = parasite load remaining mostly below about 12%, no sharp cut-off; inactive = mostly above about 10%;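 note: 100% = mean of DMSO negative control wells on the same plate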). The following applies: P. berghei liver stage in HepG2, luciferase luminescence, concentration not given here; parasite load remaining: stronger effect = lower value; viability: measured here: HepG2 viability without parasites.
Assay [4] in a line: sensitizers of A549 cells to miR-34 induction, primary screen, imaging, A549 dox-inducible miR-34, nuclei and caspase counts (AID 1347080). The following applies: A549 miR-34 inducible, Hoechst nuclei count, 48 h.
Assay [5] in a line: survival rescue of mitochondrial mutant cells in low glucose, primary screen, MELAS cybrids, Rieske KO mouse fibroblasts, CellTiter-Glo (AID 1508586;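 active = mean z-score across replicates of 1.96 or higher in either the MELAS or the Rieske mutant cell line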;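 note: z relative to plate mean and SD of compound and empty wells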).
Assay [6] can be described thus: viability rescue of complex I mutant cybrids, primary screen, cell-based, galactose medium, ATP luminescence (AID 1645843;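 active = z-score of at least 1.8 in each of two replicates, scored against plate mean and spread of sample wells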;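 note: positive z means more ATP and so rescue of galactose-driven cybrid death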). As to conditions: complex I mutant cybrid cells, 72 h, stronger effect = higher value.
Assay [7] in a line: mitochondrial permeability transition inhibitors (AID 1580; call rule not given here). As to conditions: isolated mitochondria, permeability transition inhibition.
Assay [8] in a line: polyglutamine-triggered caspase-3 activation inhibitors, cell-based (AID 1583). As to conditions: polyglutamine-induced caspase-3 activation, cell assay; stronger effect = higher value;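 tested at 10 µM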.
A short description of assay [9]: suppressors of polyQ aggregation in yeast, 75Q-TubU reporter (AID 1593). As to conditions: Yeast 75Q polyglutamine aggregation reporter.
Assay [10] is described as follows: inhibitors of mitochondrial cytochrome c release, biochemical, purified mitochondria (AID 1603).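 Note: mouse liver mitochondria challenged with calcium chloride; signal normalized to the plate average as 100%.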 As to conditions: stronger effect = lower value.
Assay [11] is described as follows: inhibitors of polyQ protein aggregation (AID 1604). The following applies: polyglutamine-induced protein aggregation inhibition assay; stronger effect = higher value; tested at 2.5 µM.
Assay [12] in a line: protection against mutant huntingtin cytotoxicity, PC12 cells, LDH release (AID 1610). The following applies: PC12 mutant huntingtin toxicity, final LDH at 4 uM, stronger effect = lower value. On the technique in general: LDH leaks from cells whose membrane has failed.
Assay [13] can be described thus: enhancers of glutamate uptake in motor neurons, MN-1 cell line (AID 1612).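 Note: tested at 1 µM final; 0% = mean of DMSO vehicle wells on each plate; positive means more glutamate uptake than control and negative means less.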 The following applies: MN-1 motor neuron cells, stronger effect = higher value.
A short description of assay [14]: suppressors of polyglutamine aggregation in yeast, 75Q-TubH (AID 1616). The following applies: S. cerevisiae 75Q-TubH polyglutamine aggregation suppression; stronger effect = higher value.
Where [15] appears, read: measured here: relative caspase fold change +Dox/-Dox.
Where [16] appears, read: measured here: total cells with miR-34 induction, stronger effect = lower value.
[17] abbreviates: measured here: total cells without miR-34 induction.
Setting [18] is: MELAS cybrid survival, CellTiter-Glo 48 h, stronger effect = higher value.
Setting [19] is: Rieske KO mouse fibroblast survival, CellTiter-Glo 72 h.
Setting [20] is: stronger effect = lower value, cell number ratio, induced over uninduced.

Several values for one entry are separate records, joined by “and”; a condition that tells them apart may be missing. Identical values can stand only once. Inconclusive results are not listed. Activity calls are given as the source filed them.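 Rule for the calls, unless noted: active = compounds whose cell count with miR-34 switched on is under 0.7 times the count with it off; inactive = the rest.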

For the compound `C[C@]12CCC3[C@@H](CC[C@@H]4C[C@H](O)CC[C@]34C)[C@@H]1CCC2=O` (some centres not stated), in assay [1], the fluorescence slope change was 52.7% (active). For the same compound, the survival in assay [2] was 4.25 (inactive). For the same compound, in assay [3], the parasite load remaining is 68.6% (inactive). For the same compound, the viability in assay [3] is 95.7%. For the same compound, the results for the fold change in assay [4] (stronger effect = lower value) and in [4] (setting [15]) were 0.895 (inactive) and 1.16, respectively. The results for the cell count in [4] (setting [16]) and in assay [4] (setting [17]) were 8930 and 9980, respectively. Besides, the z-score in assay [5] (setting [18]) is -0.449 (inactive); in assay [5] (setting [19]), 0.448.
For `CN[C@@H]1[C@@H](O)[C@@H](O[C@@H]2[C@@H](O)[C@H](O[C@H]3O[C@H]([C@@H](C)NC)CC[C@H]3N)[C@@H](N)C[C@H]2N)OC[C@]1(C)O` (tested in a mixture with another compound), the survival in assay [2] was 18.8 (inactive). In [3], the parasite load remaining is 54.7% (inactive) and 51.8% (inactive). Further, the viability in [3] is 60.6% and 91.5%. In addition, the fold change was 1.02 (inactive) in assay [4] (stronger effect = lower value) and 0.941 in [4] (setting [15]). Moreover, the cell count in assay [4] (setting [16]) was found to be 8090; in assay [4] (setting [17]), 7960. The z-score is -0.902 (inactive) in [5] (setting [18]) and -0.563 in assay [5] (setting [19]).
For `Oc1ccc2c3c1OC1C(O)CC[C@@]4(O)C(C2)N(CC2CCC2)CC[C@]314` (some centres not stated), the fold change in [4] (stronger effect = lower value) is 0.877 (inactive); in assay [4] (setting [15]), 1.82. The cell count in assay [4] (setting [16]) is 8530; in [4] (setting [17]) it was 9720. Besides, the z-score in assay [6] is 0.8 (inactive).
Take `CN1[C@@H]2CC[C@H]1CC(OC1c3ccccc3CCc3ccccc31)C2` (some centres not stated): the parasite load remaining in assay [3] was 67% (inactive). The compound also showed a viability in assay [3] of 69.7%. For the same compound, the fold change in assay [4] (setting [20]) was 0.913 (inactive); in assay [4] (setting [15]), 0.451. Besides, the results for the cell count in assay [4] (setting [16]) and in assay [4] (setting [17]) were 8290 and 9070, respectively. For the same compound, the z-score in assay [5] (setting [18]) was -1.44 (inactive); in [5] (setting [19]), 0.907.
In the case of `CCC1C=CC=CCC(C)C(O)C(C)C(=O)C(C)C(O)C(C)C(=O)C(C)C(O)C(C)C=CC(=O)OC2C(C)C(CC1)O[C@@]1(CCC(C)C(CC(C)O)O1)C2C` (some centres not stated), the fold change is 1.03 (inactive) in assay [4] (setting [20]) and 1.64 in assay [4] (setting [15]). Also, the cell count in [4] (setting [16]) amounted to 7130; in assay [4] (setting [17]) it was 6920. Besides, the z-score in assay [6] was -0.03 (inactive).
Regarding `CNc1ccc2oc(C[C@@H]3OC4(CC[C@@H]3C)O[C@H](C(C)C(=O)c3ccc[nH]3)[C@H](C)C[C@H]4C)nc2c1C(=O)O` (some centres not stated), the half-maximal effective concentration (EC50) in assay [7] was 1000 nM (active). This compound also came in with an inhibition in [8] of 86.4%. In [9], this compound registered a score of -0.79. The cytochrome c release ratio in assay [10] was 0.48. This compound showed an inhibition of aggregation in [11] of 51.9%. The normalised LDH release in [12] is 1.68. Further, in assay [13], the glutamate uptake change is -78%. Further, the aggregation suppression score in [14] was -0.166. Further, the values for the fold change in assay [4] (stronger effect = lower value) and in assay [4] (setting [15]) were 1.33 (inactive) and 0.886, respectively. Moreover, the cell count in assay [4] (setting [16]) was found to be 885; in [4] (setting [17]) it was 666.
For the compound `C[C@]12CC[C@H](O)C[C@H]1CC[C@@H]1[C@@H]2C[C@@H](O)[C@]2(C)[C@@H](C3=CC(=O)OC3)CC[C@]12O`, the survival in assay [2] is 8.33 (inactive). The parasite load remaining in assay [3] is 0.32% (inactive). In [3], this compound came in with a viability of 57%. In addition, the fold change in assay [4] (stronger effect = lower value) is 0.713 (inactive); in assay [4] (setting [15]), 1.4. Also, the figures for the cell count in assay [4] (setting [16]) and in assay [4] (setting [17]) were 550 and 772, respectively. The z-score in assay [5] (setting [18]) was 2.02 (active); in assay [5] (setting [19]) it was -0.935.
With `CCC(=O)OC(Cc1ccccc1)(c1ccccc1)C(C)CN(C)C` (configuration not stated), the survival in [2] was 8.25 (inactive). In addition, the parasite load remaining in [3] is 85.5% (inactive). The compound also had a viability in [3] of 74.7%. Moreover, the fold change was 0.896 (inactive) in assay [4] (stronger effect = lower value) and 0.845 in [4] (setting [15]). The cell count in assay [4] (setting [16]) was determined as 9110; in [4] (setting [17]), 10200. The z-score in [5] (setting [18]) is 0.276 (inactive); in assay [5] (setting [19]) it was -0.451.
`Nc1cc2c(ncn2CCOCP(=O)(O)O)c(=O)[nH]1`: the fold change in [4] (stronger effect = lower value) is 1.06 (inactive); in [4] (setting [15]), 1.02. The cell count in assay [4] (setting [16]) is 3380; in assay [4] (setting [17]), 3200. Moreover, in assay [6], the z-score is -0.655 (inactive).
